The assay in a line: P. falciparum Dd2 blood-stage growth inhibition, dose response, SYBR Green fluorescence, erythrocytes, dry powder, set 2 (AID 1159574).

Measured potencies and affinities stand elsewhere. Active and inactive are the calls of the source.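 The calls were made as follows: active = growth inhibitors whose fitted half-maximal dose is no more than twice the top valid dose; inconclusive = flat curve with 30 to 70% inhibition, or unreliable fit; inactive = the rest.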

As to `O=C(c1ccccc1F)N1CC(=O)N2[C@@H](CO)[C@@H](c3ccc(-c4cccnc4)cc3)[C@@H]2C1`, the compound was classed as inactive. In the case of `O=C(c1ccccc1F)N1CC(=O)N2[C@@H](CO)[C@H](c3ccc(-c4cccnc4)cc3)[C@@H]2C1`, the compound was classed as inactive.

The values above are taken from PubChem BioAssay AID1159574 (Broad Institute, 2015).
